Results: PubChem BioAssay AID624336 (National Center for Advancing Translational Sciences (NCATS), 2012)
Records with an inconclusive call do not appear. Active and inactive are the calls of the source. Calls come from the whole dose curve; as a rule, active = well fitted curve in the direction sought with a large enough effect; inconclusive = small, poorly fitted or top-dose-only effect; inactive = flat fitted curve, though single readings scatter.

experiment: Quantitative high throughput screen for delayed death inhibitors of the malarial parasite plastid: Hit Validation with Dd2 at 48 hr using Flow Cytometry; settings: P. falciparum Dd2 growth, flow cytometry SYBR/MitoTracker; relative growth, lower = inhibition: at 50 µM (top of the series)
Text: The goal of this screen is to discover new antimalarial compounds that act by inhibiting the development of the apicoplast organelle in the malarial parasite Plasmodium falciparum. Some antibiotics, such as azithromycin and tetracycline, are known to interfere with the apicoplast translational machinery, and have a potent antimalarial effect. […] We developed a cell-based quantitative high throughput screen that leverages this "delayed death" phenotype to enrich for compounds that target the apicoplast. To detect small molecules that cause the delayed death phenotype, erythrocytes infected with firefly luciferase-expressing parasites were incubated with compounds for either one or two generations, corresponding to 48 and 96 hours, respectively. Growth inhibition was detected by a decrease in luciferase activity. Compounds that inhibited parasite growth in the second generation at least five-fold more potently than in the first generation were defined as delayed death inducing. These compounds were selected for confirmatory screening using a flow cytometry based assay. This hit validation assay used the Dd2 cell line and measured at 48 hours. NIH Molecular Libraries Probe Production Network [MLPCN] NIH Chemical Genomics Center [NCGC] MLPCN Grant: R21 NS059500 Assay Provider: David Fidock and Eric Ekland, Columbia University
Test compounds were diluted in 20 microliters of complete media (RPMI 1640 with 0.5% w/v Albumax (GIBCO), 24 mM sodium bicarbonate (Sigma) and 10 ug/mL gentamycin (Gibco)) in clear 384-well plates (Greiner). All liquid handling was conducted using a Bio Tek Precision 2000 pipetting system. Twenty microliters of infected erythrocytes, 0.2% parasitemia (for 48 hour time points) or 0.1% parasitemia (for 96 hour time points) were added to the compound dilutions (1% hematocrit, final concentration; 40 microliters, total culture volume). The assay plates were incubated for 48 hours, or 96 hours, at 37 masculine C in a humidified chamber (Billups- Rothenberg, Del Mar, CA, USA), gassed with 5%CO2/5%O2/ 90%N2. After one generation (48 hours), 5 microliters of culture were harvested and transferred to a second 384 well plate for fluorescent staining. Samples were stained with 30 microliters of 2 x SYBR Green I (Invitrogen) and 150nM MitoTracker Deep Red (Invitrogen) diluted in 0.9% NaCl, 0.2% dextrose (Baxter) supplemented with 2.5% Fetal Calf Serum (Gibco) (saline/FCS). Mature erythrocytes lack nuclei and mitochondria, therefore only parasitized erythrocytes retain the SYBR Green I and MitoTracker Deep Red. After 30 minutes at 37 masculine C, the stained cells were diluted in an additional 60 microliters of saline/FCS. The samples were harvested directly from the 384 well plate using a Hypercyt High Capacity Flow Platform (Intellicyt) paired with a C6 Flow Cytometer (Accuri). The flow cytometry files were analyzed using FlowJo software (FlowJo).

Row | Compound | relative growth, lower = inhibition | Potency
1 | CN(C)S(=O)(=O)c1cc(NC(=O)C2=COCCO2)ccc1Cl | 1.39 (active) | 
2 | O=C(Nc1ccccc1N1CCOCC1)c1cccc(S(=O)(=O)N2CCOCC2)c1 |  | 14.7 µM (active)
3 | O=C(CSc1ccc(-c2cccnc2)nn1)Nc1ccccc1C(F)(F)F |  | 8.74 µM (active)
4 | CCOC(=O)c1ccc2c(c1)n(CC)c(/C=C/N(C)c1ccccc1)[n+]2CC |  | 2.08 µM (active)
5 | N#Cc1cccc(NC(=O)Cn2c3[n+](c4ccc(C(F)(F)F)cc42)CCCCC3)c1 |  | 26.1 µM (active)
6 | COc1ccc2c(ccc[n+]2CC(=O)c2ccccc2)c1 |  | 7 µM (active)
7 | Cc1ccc(-n2c(-c3ccc(Cl)cc3)c[n+]3c2CCC3)cc1 |  | 2.64 µM (active)
8 | COc1ccc(NC(=S)N2CCC(Cc3ccccc3)CC2)cc1OC |  | 10.8 µM (active)
9 | CCOc1ccc(S(=O)(=O)Nc2cc(S(=O)(=O)N(CC)CC)ccc2N2CCCC2)cc1 | 0.264 (active) | 
10 | CCCCN(CCCNC(=O)C1CCN(C(=O)c2cc3sccc3n2C)CC1)Cc1ccccc1 |  | 3.62 µM (active)
11 | CCCc1cc(=O)oc2cc(OC(C)C(=O)NCc3ccccn3)c(Cl)cc12 (stereo unspecified) |  | 20.8 µM (active)
12 | Clc1ccc(-c2c[n+](Cc3ccc(Cl)cc3Cl)c3n2CCCCC3)cc1 |  | 5.44 µM (active)
13 | CC1=Nc2cc(C(=O)N3CCCC3)ccc2Sc2ccc(C)cc21 | 0.214 (active) | 
14 | COCCNC(=O)c1cccc(OC2CCN(Cc3cccc(SC)c3)CC2)c1 |  | inactive
15 | O=C(CNC(=O)C1CCCCC1)OC(C(=O)c1ccccc1)c1ccccc1 (stereo unspecified) |  | inactive
16 | COc1cc(C(C)=O)ccc1OCC(O)CN1CCN(c2cc(C)cc(C)c2)CC1 (stereo unspecified) |  | inactive

Row | Compound | relative growth, lower = inhibition | Potency
17 | Cc1ccc(S(=O)(=O)Nc2ccc(C(=O)Nc3ccncc3)cc2)cc1 | 0.257 (active) | 
18 | CCCc1c(CC)c(=N)c2ccccc2n1C | 0.187 (active) | 
19 | CO[C@@H]1[C@@H](OC2OC(C)C(OC3CC(C)(O)C(OC(=O)CC(C)C)C(C)O3)C(N(C)C)C2O)[C@@H](CC=O)C[C@@H](C)C(=O)/C=C\C2O[C@H]2C[C@@H](C)OC(=O)C[C@H]1OC(C)=O (stereo partly specified) |  | 1.04 µM (active)
20 | COc1ccccc1N1CCN(CCC(=O)Nc2ccc(F)cc2)CC1 | 0.587 (active) | 
21 | COc1cccc(CN2CCN(c3nc4nonc4nc3N3CCCCC3)CC2=O)c1 |  | 14 µM (active)
22 | Cc1c(F)c(N2CCNC(C)C2)cc2c1c(=O)c(C(=O)O)cn2C1CC1 (stereo unspecified) |  | 4.14 µM (active)
23 | Brc1cccc(OCCCCN2CCCCC2)c1 |  | 2.36 µM (active)
24 | CCC(=O)OC1C(N(C)C)CC(C)O[C@H]1O[C@H]1[C@H](C)[C@@H](O[C@H]2CC(OC)[C@@H](O)C(C)O2)[C@H](C)C(=O)O[C@@H](CC)[C@](C)(O)[C@@H](O)[C@H](C)C(=O)[C@@H](C)C[C@]1(C)O (stereo partly specified) |  | 34.1 µM (active)
25 | CCOc1ccc(NC(=O)C[n+]2ccc(N(C)C)cc2)cc1 |  | 2.57 µM (active)
26 | CN(C)c1ccc(CN(C(=O)c2ccccc2Br)C2CCS(=O)(=O)C2)cc1 (stereo unspecified) |  | 9.14 µM (active)
27 | c1csc(CNc2ncnc3nc[nH]c23)c1 |  | inactive
28 | Cc1sc2nc[nH]c(=O)c2c1-c1ccc(Cl)cc1 |  | 31.7 µM (active)
29 | Cc1ccc(CN2CCC(n3nccc3NC(=O)c3ccccc3C)CC2)o1 |  | 2.38 µM (active)
30 | CCCCOc1ccc(N2C(N)=NC(N)=NC23CCCCC3)cc1 |  | 23 µM (active)
31 | CCCCN(CCCNC(=O)c1ccc(CS(=O)(=O)c2ccc(OC)cc2)o1)Cc1ccccc1 |  | 6.24 µM (active)
